# PubChem BioAssay
# “And” between values parts separate entries of the source, which are not always exact repeats. Equal values may be shown once. Results filed as inconclusive are left out. The source made the active and inactive calls. Unless noted, no stated cut-off is given here; in the data, active means inhibition above about 80%; inactive means the rest.
# What was measured:
# [1] = JHH-DIPG-1 glioma cell viability, MIPE5.0 library, CellTiter-Glo luminescence, qHTS (AID 1347067; cut-off not given, nearly all actives have AC50 up to about 26 µM;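 further: cells exposed to compound for 48 hours before readout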); conditions: JHH-DIPG-1 glioma viability, CellTiter-Glo ATP luminescence
# [2] = growth inhibition of DIPG cells – cell-based, MIPE5.0 library, qHTS (AID 1347068; cut-off not given, nearly all actives have IC50 up to about 30 µM); conditions: SU-DIPG-XXV viability
# [3] = viability loss with induced miR-34 in A549 – imaging, A549 dox-inducible miR-34, nuclei and caspase counts, primary screen (AID 1347080;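 active means compounds whose cell count with miR-34 switched on is under 0.7 times the count with it off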); conditions: A549 miR-34 inducible, Hoechst nuclei count, 48 h
# [4] = MELAS cybrid and Rieske KO viability enhancers – cell-based, MELAS cybrids, Rieske KO mouse fibroblasts, CellTiter-Glo, primary screen (AID 1508586;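 active means mean z-score across replicates of 1.96 or higher in either the MELAS or the Rieske mutant cell line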;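 further: z relative to plate mean and SD of compound and empty wells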); conditions: low glucose
# [5] = growth inhibition, single agent or in combination, cell-based, chromothripsis tumors, cisplatin or BGB combos (AID 1671449); conditions: LFS_MB_P medulloblastoma cells;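 further: cells exposed for 96 hours; 0% = vehicle DMSO and 100% = killing by high DMSO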
# [6] = growth inhibition, single agent and combos, cell-based, chromothripsis tumors, cisplatin or BGB combos (AID 1671450); conditions: HDN33 neuroblastoma cells, stronger effect = higher value;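 further: cells exposed to compound for four days; 0% = vehicle DMSO and 100% = cell killing by high DMSO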
# [7] = growth inhibition, single agents and combos, ICB984, cell-based, cisplatin or BGB combos, synergistic combos for chromothripsis tumors (AID 1671451; call rule not given here;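 further: cells exposed for 96 hours before readout; 0% = vehicle DMSO and 100% = killing by high DMSO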); conditions: ICB984 medulloblastoma cells, drug combinations, stronger effect = higher value
# [8] = growth inhibition, single agents and combos, LFS_MB_1R, cell-based, cisplatin or BGB combos, synergistic combos for chromothripsis tumors (AID 1671452); conditions: LFS_MB_1R medulloblastoma cells, stronger effect = higher value;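 further: cells exposed for 96 hours before readout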
# [9] = growth inhibition, single agents and combos, HTB85, cell-based, BGB or cisplatin IC20 combos, synergistic combos for chromothripsis tumors (AID 1671453); conditions: HTB85 osteosarcoma cells, drug combinations, stronger effect = higher value;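 further: cells exposed for 96 hours before readout; 0% = vehicle DMSO and 100% = high DMSO killing control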
# [10] = growth inhibition, single agents and combos, CRL2098, cell-based, BGB or cisplatin IC20 combos, synergistic combos for chromothripsis tumors (AID 1671454); conditions: CRL2098 osteosarcoma cells, drug combinations, stronger effect = higher value;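 further: cells exposed for 96 h before readout; 0% = vehicle DMSO and 100% = killing by high DMSO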
# [11] = growth inhibition, single agents and combos, HD-MB03, cell-based, BGB or cisplatin IC20 combos, synergistic combos for chromothripsis tumors (AID 1671455; in the data active means inhibition above about 83%;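 further: 0% = vehicle DMSO and 100% = high DMSO as cytotoxic control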); conditions: HD-MB03 medulloblastoma cells, stronger effect = higher value
# [12] = growth inhibition, single agents and combos, UWB1.289, cell-based, BGB or cisplatin combos, synergistic combos for chromothripsis tumors (AID 1671456); conditions: UWB1.289 ovarian carcinoma cells, stronger effect = higher value;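 further: cells exposed to compound for four days; 0% = vehicle DMSO and 100% = killing by high DMSO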
# [13] = growth inhibition, single agents and combos, LFS_MB_2R, cell-based, cisplatin combos, synergistic combos for chromothripsis tumors (AID 1671457); conditions: LFS_MB_2R medulloblastoma cells, stronger effect = higher value;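 further: cells exposed to compound for four days before readout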
# [14] = growth inhibition, MDA-MB-436, cell-based, BGB or cisplatin combos, synergistic combos for chromothripsis tumors (AID 1671458; call rule not given here;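 further: cells exposed for 96 hours; 0% = vehicle DMSO and 100% = killing by high DMSO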); conditions: MDA-MB-436 breast carcinoma growth inhibition, drug combinations, stronger effect = higher value
# [15] = UWB1.289_BRCA1 ovarian cancer growth, cell-based, BGB or cisplatin combinations (AID 1671459); conditions: UWB1.289 BRCA1 ovarian carcinoma, drug combinations, stronger effect = higher value
# [16] = drug combination toxicity in non-malignant astrocytes – cell-based, BGB or cisplatin IC20 combos, cytotoxicity control for chromothriptic childhood tumor combination screen (AID 1671460); conditions: Human astrocytes, viability inhibition, drug combinations, at 0.5 µM, stronger effect = higher value;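 further: cells exposed to compounds for 96 hours before viability readout; 0% = vehicle and 100% = killing control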
# [17] = BT084 cell growth, single and combined drugs, ICGC_MB145, cisplatin and BGB IC40 combos (AID 1671461); conditions: BT084 medulloblastoma cells, drug combinations, stronger effect = higher value;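 further: cells exposed to drugs for 96 hours; 0% = vehicle DMSO and 100% = high DMSO full killing control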
# [18] = RCMB18 cell growth, single agent and combined, cisplatin and BGB IC40 combos (AID 1671462); conditions: RCMB18 medulloblastoma cells, stronger effect = higher value;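 further: cells exposed to compound for four days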
# [19] = CRL1545 cell growth, single agent and combined, cisplatin and BGB IC20 combos (AID 1671464); conditions: CRL1545 osteosarcoma cells, stronger effect = higher value;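 further: cells exposed to compound for 96 hours before readout; 0% = vehicle DMSO and 100% = high DMSO killing control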
# [20] = measured here: combination with BGB IC40, at 0.05 µM
# [21] = measured here: with BGB IC20 combination, at 0.5 µM
# [22] = measured here: with cisplatin IC20 combination, at 0.5 µM
# [23] = measured here: combination with cisplatin, at 0.5 µM
# [24] = measured here: combination with cisplatin, at 5 µM
compound,measurement,setting,value
CC(C)C[C@H](NC(=O)[C@H](Cc1ccccc1)NC(=O)OCc1ccccc1)C(=O)C=O,outcome,[1],inactive
Nc1nc(F)nc2c1ncn2C1OC(COP(=O)(O)O)C(O)C1O (configuration not stated),outcome,[1],inactive
same,outcome,[2],inactive
same,fold change,"[3]; stronger effect = lower value, cell number ratio, induced over uninduced",0.831 (inactive)
same,fold change,[3]; measured here: relative caspase fold change +Dox/-Dox,1.44
same,cell count,"[3]; measured here: total cells with miR-34 induction, stronger effect = lower value",1120
same,cell count,[3]; measured here: total cells without miR-34 induction,1350
same,z-score,"[4]; MELAS cybrid survival, CellTiter-Glo 48 h, stronger effect = higher value",1.34 (inactive)
same,z-score,"[4]; Rieske KO mouse fibroblast survival, CellTiter-Glo 72 h",0.326
same,inhibition,"[5]; at 0.5 µM, stronger effect = higher value",-6.1% (inactive) and -16% (inactive)
same,inhibition,"[5]; measured here: combination with BGB IC20, at 0.005 µM",-22.8% and 0.183%
same,inhibition,"[5]; measured here: combination with BGB IC40, at 0.005 µM",-34.6% and 88.8%
same,inhibition,[5]; [20],-38.1% and -2.46%
same,inhibition,"[5]; measured here: combination with cisplatin, at 0.5 µM, stronger effect = higher value",-18.5% and -25%
same,inhibition,"[5]; measured here: combination with cisplatin, at 5 µM, stronger effect = higher value",-36% and -9.03%
same,inhibition,"[6]; BGB combo, at 5 µM",8.47% and 22.7%
same,inhibition,[6]; at 0.5 µM,-18.9% (inactive) and 5.11% (inactive)
same,inhibition,"[6]; cisplatin combo, at 5 µM",34% and 24.2%
same,inhibition,[6]; [21],-23% and -1.08%
same,inhibition,[6]; [22],-13.9% and 12.9%
same,inhibition,"[6]; single agent, at 5 µM",32.2% and 15.4%
same,inhibition,"[7]; BGB IC20 combo, at 0.005 µM",-19.2% and -1.57%
same,inhibition,"[7]; BGB IC40 combo, at 0.005 µM",-13.6% and -18.3%
same,inhibition,"[7]; BGB IC40 combo, at 0.05 µM",-31.2% and -1.01%
same,inhibition,[7]; at 0.5 µM,-29.2% (inactive) and -28.4% (inactive)
same,inhibition,"[7]; cisplatin combo, at 0.05 µM",-35.9% and -6.12%
same,inhibition,"[7]; cisplatin combo, at 0.5 µM",-20.9% and -39.7%
same,inhibition,"[7]; cisplatin combo, at 5 µM",-37.1% and 11.4%
same,inhibition,"[7]; measured here: 5 uM single agent, at 5 µM",0.546% and -0.896%
same,inhibition,[8]; at 0.5 µM,-6.95% (inactive) and -19.6% (inactive)
same,inhibition,[8]; [20],-26.6% and -4.09%
same,inhibition,[8]; [23],-0.649% and -47.1%
same,inhibition,[8]; [24],-27.4% and 0.798%
same,inhibition,[9]; at 0.5 µM,-3.37% (inactive) and -4.43% (inactive)
same,inhibition,"[9]; measured here: with BGB IC20, at 0.5 µM",-4.86% and 13.2%
same,inhibition,"[9]; measured here: with BGB IC20, at 5 µM",45.3% and 42.7%
same,inhibition,"[9]; measured here: with cisplatin IC20, at 0.5 µM",-6.04% and -18.8%
same,inhibition,"[9]; measured here: with cisplatin IC20, at 5 µM",12.2% and 45.7%
same,inhibition,"[9]; single agent, at 5 µM",36% and 50.6%
same,inhibition,[10]; at 0.5 µM,89.7% (active) and 91.2% (active)
same,inhibition,"[10]; measured here: combination with BGB at IC20, at 0.5 µM",89.6% and 91.3%
same,inhibition,"[10]; measured here: combination with cisplatin at IC20, at 0.5 µM",88.8% and 92.6%
same,inhibition,[11]; at 0.5 µM,-9.66% (inactive) and -9.92% (inactive)
same,inhibition,"[11]; measured here: combo with BGB at IC20, at 0.5 µM",-18.1% and -5.96%
same,inhibition,"[11]; measured here: combo with cisplatin at IC20, at 0.5 µM",-7.22% and -17%
same,inhibition,[12]; at 0.5 µM,0.55% (inactive) and 0.43% (inactive)
same,inhibition,"[12]; measured here: inhibition with BGB combination, at 0.05 µM",-14.7% and -18.8%
same,inhibition,"[12]; measured here: inhibition with cisplatin combination, at 0.05 µM",7.04% and -2.8%
same,inhibition,[13]; at 0.5 µM,-15.7% (inactive) and -21.8% (inactive)
same,inhibition,[13]; [23],-20.2% and -35.8%
same,inhibition,[13]; [24],-11.6% and -19.4%
same,inhibition,[14]; at 0.5 µM,-9.15% (inactive) and -15.9% (inactive)
same,inhibition,"[14]; measured here: BGB combination, at 0.5 µM",-8.11% and -21.9%
same,inhibition,"[14]; measured here: BGB combination, at 5 µM",-2.69% and -3.01%
same,inhibition,"[14]; measured here: cisplatin combination, at 0.5 µM",-21.1% and -19.1%
same,inhibition,"[14]; measured here: cisplatin combination, at 5 µM",-5.75% and -5.25%
same,inhibition,"[15]; BGB combination, concentration series, at 5 µM",11.6% and 15.8%
same,inhibition,[15]; at 0.5 µM,-0.02% (inactive) and -0.87% (inactive)
same,inhibition,"[15]; cisplatin combination, concentration series, at 5 µM",11.9% and 23.4%
same,inhibition,[16],1.35% (inactive) and 3.3% (inactive)
same,inhibition,[16]; measured here: combo with BGB IC20,-1.03% and 7.99%
same,inhibition,[16]; measured here: combo with cisplatin IC20,-5.99% and 1.9%
same,inhibition,[17]; at 0.5 µM,-11.5% (inactive) and -3.83% (inactive)
same,inhibition,"[17]; cisplatin combination, at 0.5 µM",-36% and -5.18%
same,inhibition,"[17]; cisplatin combination, at 5 µM",4.67% and -96.3%
same,inhibition,"[17]; measured here: BGB IC40 combination 0.05 uM, at 0.05 µM",-40.8% and -7.89%
same,inhibition,"[17]; single agent, at 5 µM",-1.22% and 8.96%
same,inhibition,[18]; at 0.5 µM,-12.8% (inactive) and -10.2% (inactive)
same,inhibition,"[18]; cisplatin combo, at 5 µM",18.6% and -15.8%
same,inhibition,"[18]; measured here: BGB IC40 combination, at 0.05 µM",-56.2% and -25.6%
same,inhibition,[18]; [23],24.5% and -1.4%
same,inhibition,"[18]; single agent, at 5 µM",-15.5% and 3.22%
same,inhibition,[19]; at 0.5 µM,-20.4% (inactive) and 8.11% (inactive)
same,inhibition,[19]; [21],-8.22% and 10.3%
same,inhibition,[19]; [22],-28.6% and 5.54%
same,inhibition,"[19]; single agent, at 0.05 µM",18.9% and -12.8%
same,inhibition,"[19]; single agent, at 5 µM",-12.4% and -14.9%
